# Source: PubChem BioAssay (several laboratories)
# A selection: hits, their analogues and other compounds. The true share with any hit is near 3.9%.
# Anthrax LF inh2: inhibitors of Bacillus anthracis lethal factor protease; AID 588501; 360,000 compounds, 0.12% hits; multiplex microsphere protease cleavage assay, LF; inhibition, % at 10 µM; P15917; also: plate controls were buffer without enzyme for full effect and enzyme alone for no effect
# Target sequence (P15917 whole entry, looked up): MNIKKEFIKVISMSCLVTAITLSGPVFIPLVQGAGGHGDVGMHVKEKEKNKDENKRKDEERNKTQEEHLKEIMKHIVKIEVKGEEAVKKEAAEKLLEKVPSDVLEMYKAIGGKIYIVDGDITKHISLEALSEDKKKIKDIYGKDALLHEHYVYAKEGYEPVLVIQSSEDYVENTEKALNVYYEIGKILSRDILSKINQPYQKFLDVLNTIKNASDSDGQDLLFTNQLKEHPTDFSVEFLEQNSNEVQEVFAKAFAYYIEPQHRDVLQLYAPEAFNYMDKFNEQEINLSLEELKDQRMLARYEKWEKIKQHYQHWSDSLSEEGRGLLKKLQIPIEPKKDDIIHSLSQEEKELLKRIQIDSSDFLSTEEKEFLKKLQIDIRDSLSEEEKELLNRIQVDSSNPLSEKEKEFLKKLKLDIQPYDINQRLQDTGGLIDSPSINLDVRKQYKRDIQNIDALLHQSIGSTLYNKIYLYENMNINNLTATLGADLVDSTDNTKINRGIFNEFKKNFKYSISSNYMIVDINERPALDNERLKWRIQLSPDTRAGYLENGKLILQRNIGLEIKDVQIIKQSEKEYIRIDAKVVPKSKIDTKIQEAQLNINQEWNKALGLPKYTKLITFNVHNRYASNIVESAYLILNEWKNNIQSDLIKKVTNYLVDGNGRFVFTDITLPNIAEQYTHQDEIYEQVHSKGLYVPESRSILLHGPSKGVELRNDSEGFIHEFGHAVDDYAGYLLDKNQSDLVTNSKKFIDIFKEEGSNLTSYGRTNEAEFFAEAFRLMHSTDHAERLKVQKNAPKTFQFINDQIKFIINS
# Bead autofluor: counter-screen for toxin protease inhibitors: compound fluorescence | compound autofluorescence counterscreen, microsphere flow cytometry; stronger effect = higher value | fluorescence intensity (test concentration not listed) | AID 624483 | 360,000 compounds, 3.1% hits; in the data active = fluorescence intensity above about 16000; inconclusive = no clear call, values can overlap the other calls
# DUSP3 inh: DUSP3 (human) phosphatase inhibition. recombinant VHR phosphatase, pNPP absorbance. inhibition, % at 13.3 µM. 290,000 compounds, 0.52% hits. AID 1654; in the data active = inhibition above about 50%
# BoNT-A LC inh2: BoNT A light chain protease inhibition | AID 588499 | multiplex microsphere protease substrate cleavage, flow cytometry | inhibition, % at 10 µM | 360,000 compounds, 0.17% hits; also: plate controls were buffer without enzyme for full effect and enzyme alone for no effect
# BoNT-F LC inh: inhibitors of Botulinum neurotoxin F light chain protease; Multiplex microsphere protease cleavage assay, flow cytometry; inhibition, % at 10 µM; 360,000 compounds, 0.22% hits; in the data active = inhibition above about 35%, passing the limit was not always enough; inconclusive = no clear call, values can overlap the other calls; also: plate controls were buffer without enzyme for full effect and enzyme alone for no effect
# SARS 3CLpro inh: SARS-CoV 3CLpro protease inhibition; inhibition, % at 6 µM; 290,000 compounds, 0.14% hits; recombinant SARS-CoV 3CLpro, quenched FRET peptide cleavage; in the data active = inhibition above about 12%
# Numbers without * were called inactive; ? = inconclusive; nt = no result given; ! = not confirmed by another sample. Rule as the data show it, unless noted: active = inhibition above about 30%; inconclusive = no clear call, values can overlap the other calls; inactive = below that.
SMILES,Anthrax LF inh2,Bead autofluor,DUSP3 inh,BoNT-A LC inh2,BoNT-F LC inh,SARS 3CLpro inh
Cn1cccc1/C=N/NC(=O)c1cccs1,-1.2,6004,8.0,-2.2,-6.4,-2.4
COc1ccc(-c2csc3nc(C)nc(N4CCN(c5ccc(C(C)=O)cc5)CC4)c23)cc1OC,-2.2,3958,-14.4,0.4,0.7,3.0
CCOc1ccc(CCNC(=O)COC(=O)c2nc(Cl)ccc2Cl)cc1OCC,-4.7,6034,nt,-0.8,-3.7,nt
N#Cc1c(N)c(C(=O)c2ccccc2)n2c1CCC2,-1.3,23949*,-4.1,-2.9,-5.3,1.4
COc1ccc(-n2ccnc(SCC(=O)NCc3ccc(C)cc3)c2=O)cc1Cl,4.2,5849,nt,0.1,5.2,nt
CCOC(=O)C1=CCN(S(C)(=O)=O)C1c1ccc(C)cc1 (configuration not stated),2.9,5396,nt,-0.7,1.0,nt
O=Cc1coc2ccc3ccccc3c2c1=O,11.1,3818,55.5*,-0.4,26.4,1.1
O=[N+]([O-])c1c(NCCO)cc(N2CCCCCC2)c2nonc12,100.1*,3454,-7.4,-4.0,?,0.0
O=C1CC(NNC(=O)c2ccc(Br)cc2)C(=O)N1 (configuration not stated),8.3,3778,6.1,4.6,42.8*,-0.5
O=C(Nc1ccccc1N1CCCCC1)c1ccccc1F,-2.4,23407*,2.8,-1.1,-5.1,-2.8
Cc1cc(C)c(C(=O)c2ccc(C(=O)N(C(C)C)C(C)C)cc2)c(C)c1,0.2,22394*,-0.5,-5.8,-4.4,7.8
Cn1nc(-c2ccc(N3CCOCC3)c(NS(=O)(=O)c3ccccc3)c2)c2ccccc2c1=O,-1.1,22480*,6.4,-6.9,-5.2,-2.3
CCC1(CC)C(=O)NC(=O)NC1=Nc1ccccc1,-0.4,1967,10.5,-0.4,-0.1,1.6
Cc1ccc(Cn2nc(C(=O)Nc3ccc(Br)cc3)cc2C)cc1,-8.5,3229,0.1,-2.4,7.9,0.6
Cn1cc(C(CC(=O)O)C(=O)O)c2ccccc21 (configuration not stated),1.8,23907*,-0.5,0.1,-2.3,4.3
Cc1ccc(C(=O)CSc2nnnn2-c2ccccc2)o1,0.5,4844,26.2,-0.3,-1.2,4.3
O=C(Nc1ccccn1)C1CCN(S(=O)(=O)c2cccs2)CC1,0.5,9759,48.6,-0.6,-3.9,-5.1
CC1(C)CC(=O)C(C(c2cccnc2)C2C(=O)CC(C)(C)CC2=O)C(=O)C1,1.1,22323*,27.3,1.5,5.8,1.2
CCN(CC)CCCN=Cc1c(O)n(CCc2ccc(OC)c(OC)c2)c(=O)[nH]c1=O,-0.1,21750*,31.5,?,-0.1,-1.8
CCOc1cc(C)nc(Oc2ccc(=O)[nH]n2)n1,-4.1,23697*,16.9,?,1.8,1.3
CCNC(=O)n1nccc1C(C)Oc1cccc(C(F)(F)F)c1 (configuration not stated),-2.0,21560*,24.7,1.6,0.2,3.4
Cc1cccc(N(CC(=O)N2CCN(c3ccc(F)cc3)CC2)S(C)(=O)=O)c1C,-0.1,4507,19.8,-0.6,4.8,0.8
Cc1nn(-c2cc(N3CCNCC3)ccc2[N+](=O)[O-])c(=O)c2ccccc12,-1.8,3082,-7.4,-0.4,-1.9,-3.3
Nc1nc2ccccc2n1/N=C/c1cccnc1,-0.3,3618,nt,-1.8,1.6,-2.8
COc1cc(C(=O)Oc2ccc3c(c2)OCC3=O)cc(OC)c1OC,2.2,4422,37.9,1.0,43.7*,-8.8
SMILES,Anthrax LF inh2,Bead autofluor,DUSP3 inh,BoNT-A LC inh2,BoNT-F LC inh,SARS 3CLpro inh
C=CCc1cc(OC)ccc1OCC(O)CN1CCN(c2ccc(OC)cc2)CC1 (configuration not stated),-2.5,22414*!,20.7,?,-12.8,-0.3
CCOC(=O)c1c(C)n(C)c2ccc(OCC(O)Cn3nc(C)cc3C)cc12 (configuration not stated),-4.9,16244*,13.1,-0.2,-3.4,7.4
C=CCc1cccc2cc(C(=O)Nc3ccc(CC(=O)O)cc3)c(=O)oc12,-7.4,4812,52.1*,-1.3,-2.8,1.9
CN(Cc1nccs1)C(=O)C1CCC(=O)N(CCc2ccc(Cl)cc2)C1 (configuration not stated),0.4,5522,-7.2,0.0,1.1,5.2
COc1ccc(Cl)cc1NS(=O)(=O)c1cccc(C(=O)NCC(c2ccco2)N(C)C)c1 (configuration not stated),2.5,6264,23.9,1.1,-4.3,3.1
CCn1c(SCC(=O)N2c3ccccc3CCc3ccccc32)nnc1-c1ccc(OC)cc1,-1.0,2428,55.4*,0.7,-3.1,6.6
O=[N+]([O-])c1cc(S(=O)(=O)Nc2ccccc2)ccc1NCc1ccccc1,-3.0,2472,25.5,-0.3,-11.2,2.0
CC(C)(C)c1ccc(-c2nnc(SCC(=O)NC3CCS(=O)(=O)C3)n2N)cc1 (configuration not stated),-1.3,2551,-37.5,-0.1,-0.9,3.7
O=C(Nc1cccn(Cc2c(Cl)cccc2Cl)c1=O)c1ccccc1Cl,-6.2,21806*,23.1,?,-4.6,1.8
CCCN1CCN(C(=O)c2ccc(CS(=O)c3ccc(Cl)cc3)o2)CC1 (configuration not stated),-4.3,6021,56.7*,-0.1,-5.2,-11.3
CCOc1ccc(/C(O)=C2\C(=O)C(=O)N(CCOCCO)C2c2ccccc2OC)cc1 (configuration not stated),-0.7,23386*,13.0,?,-2.0,-1.1
Cc1ccc(C)c(S(=O)(=O)N2CCN(CC(=O)Nc3ccc4c(c3)OCCO4)CC2)c1,3.3,24103*,11.3,-1.4,-2.5,1.0
Nc1nc(Cl)cc(N2CCC(c3cc(-c4ccc(Cl)cc4Cl)n[nH]3)CC2)n1,-2.6,21717*,28.7,-2.1,-6.0,2.0
O=C(CN1CCN(c2ccccn2)CC1)N1CC(O)CO1 (configuration not stated),-8.1,3858,-10.5,0.3,4.2,2.6
Cc1ccc(NC(=O)CCn2cnc3cc(C)c(C)cc32)cc1,-4.8,10548,8.8,-0.1,2.5,-4.9
O=C(CN1C(=O)c2ccccc2S1(=O)=O)Nc1ccon1,3.4,?,nt,1.3,-1.6,nt
CCn1ncc(C2=NOC(C(=O)NCc3ccc(Cl)cc3)C2)c1C (configuration not stated),2.6,21413*,-7.5,2.3,2.9,-1.0
Oc1ccccc1C1=Nc2ncnn2C(c2ccccc2)C1 (configuration not stated),-10.0,16346*,13.8,-0.9,-3.6,-0.7
O=C(OCCCOC(=O)c1ccc(O)cc1)c1ccc(O)cc1,-0.2,4771,5.5,3.0,8.1,-5.2
O=c1ccc2ccc(OCCOc3cccc(Cl)c3)cc2o1,-2.4,?,16.3,-1.1,-8.3,4.5
O=C1CC(SCc2nc3ccccc3[nH]2)C(=O)N1c1ccc(F)c(Cl)c1 (configuration not stated),-4.0,22834*,3.7,-0.1,-2.6,-1.7
CC(C)Cc1nnc(NS(=O)(=O)Cc2ccccc2)s1,1.7,21019*,-2.4,7.2,8.3,-1.6
O=C(Nc1ccc(S(=O)(=O)Nc2ncccn2)cc1)c1ccc(Br)s1,-1.7,16878*,18.8,-2.4,-5.1,3.9
O=C(NCCc1ccc(Cl)cc1)C1CCC(=O)N1Cc1ccccc1Cl (configuration not stated),-5.8,22400*,36.7,0.6,0.8,10.2
Cn1c(Cl)nc2c1c(=O)n(Cc1cccc(Br)c1)c(=O)n2C,0.1,20509*,-10.9,0.5,-0.9,-4.9
COC(=O)Cc1c[nH]c2cccc(OCC(O)CN(Cc3ccccc3)C(C)C)c12 (configuration not stated),-4.2,8939,-9.2,0.5,-2.1,-1.1
COc1ccc(C2=NOC(Cn3nc(-c4ccccc4)cc3C(=O)NCc3ccccc3OC)C2)cc1 (configuration not stated),-7.5,5195,nt,-0.3,-4.1,nt
CCN(CC)c1ccc(/C=C(\C#N)C(=O)c2ccc(Br)cc2)cc1,46.5*,97679*,4.3,49.0*,61.3*,-1.6
CC(OC(=O)CNC(=O)C12CC3CC(CC(C3)C1)C2)C(=O)Nc1ncc(Cl)cc1Cl (configuration not stated),0.4,18610*,-12.2,2.8,4.5,2.4
